# Reference: the supplement of paper PMC11001985
# Unmarked numbers belong to inactive results.
# Compound: C#CCNC(=O)CCSSCCC(=O)NCCc1ccc(C=O)c(C=O)c1
# Assay: lysine labeling ratio R10:1 (500 µM / 50 µM probe), SILAC-ABPP in living cells; higher = lower intrinsic lysine reactivity toward the probe, active = 2 or less
# Details: HeLa; probe concentrations 500 vs 50 µM
# Method in brief: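 SILAC light and heavy living HeLa cells in PBS at room temperature were labelled with 50 µM or 500 µM of an alkyne-tagged, disulfide-linked lysine probe, with forward and reverse label swaps. Mixed lysates were clicked to biotin-azide, trypsin-digested, captured on neutravidin, DTT-released, alkylated and analysed by LC-MS/MS on a TIMS-TOF Pro. R is the filtered median high-probe/low-probe MS1 peptide ratio per lysine, then the median across forward and reverse replicates. Ratios are capped at 20.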
# UniProt P15328, sequence (P15328 whole entry, looked up): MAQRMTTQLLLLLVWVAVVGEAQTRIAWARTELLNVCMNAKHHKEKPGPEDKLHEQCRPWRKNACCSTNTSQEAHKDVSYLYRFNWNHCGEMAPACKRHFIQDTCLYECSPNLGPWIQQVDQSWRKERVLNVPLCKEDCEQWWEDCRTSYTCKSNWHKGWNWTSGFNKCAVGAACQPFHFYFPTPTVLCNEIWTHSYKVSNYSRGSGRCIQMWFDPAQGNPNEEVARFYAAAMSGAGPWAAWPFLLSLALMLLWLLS
# UniProt P05556, sequence (P05556 whole entry): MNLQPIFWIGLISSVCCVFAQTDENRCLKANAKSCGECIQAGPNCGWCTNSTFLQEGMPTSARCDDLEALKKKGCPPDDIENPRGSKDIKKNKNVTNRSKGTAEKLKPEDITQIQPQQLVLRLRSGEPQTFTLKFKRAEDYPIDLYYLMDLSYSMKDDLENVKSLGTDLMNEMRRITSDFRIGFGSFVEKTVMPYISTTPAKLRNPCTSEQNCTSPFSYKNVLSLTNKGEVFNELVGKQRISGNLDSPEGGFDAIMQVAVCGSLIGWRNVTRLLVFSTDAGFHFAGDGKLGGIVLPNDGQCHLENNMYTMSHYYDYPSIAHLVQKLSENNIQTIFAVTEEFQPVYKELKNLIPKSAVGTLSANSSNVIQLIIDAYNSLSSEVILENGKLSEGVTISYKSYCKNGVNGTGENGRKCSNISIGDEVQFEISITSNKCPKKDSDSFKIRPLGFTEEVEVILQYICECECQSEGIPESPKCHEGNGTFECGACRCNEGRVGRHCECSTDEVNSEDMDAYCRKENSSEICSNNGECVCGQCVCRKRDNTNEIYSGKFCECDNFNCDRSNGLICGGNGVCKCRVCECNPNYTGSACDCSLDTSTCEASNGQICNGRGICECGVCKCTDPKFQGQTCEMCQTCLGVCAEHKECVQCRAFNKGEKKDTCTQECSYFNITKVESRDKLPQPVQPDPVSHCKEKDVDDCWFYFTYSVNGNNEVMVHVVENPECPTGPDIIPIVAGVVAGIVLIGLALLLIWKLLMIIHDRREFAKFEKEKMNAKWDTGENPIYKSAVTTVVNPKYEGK
# UniProt P56199, sequence (P56199 whole entry): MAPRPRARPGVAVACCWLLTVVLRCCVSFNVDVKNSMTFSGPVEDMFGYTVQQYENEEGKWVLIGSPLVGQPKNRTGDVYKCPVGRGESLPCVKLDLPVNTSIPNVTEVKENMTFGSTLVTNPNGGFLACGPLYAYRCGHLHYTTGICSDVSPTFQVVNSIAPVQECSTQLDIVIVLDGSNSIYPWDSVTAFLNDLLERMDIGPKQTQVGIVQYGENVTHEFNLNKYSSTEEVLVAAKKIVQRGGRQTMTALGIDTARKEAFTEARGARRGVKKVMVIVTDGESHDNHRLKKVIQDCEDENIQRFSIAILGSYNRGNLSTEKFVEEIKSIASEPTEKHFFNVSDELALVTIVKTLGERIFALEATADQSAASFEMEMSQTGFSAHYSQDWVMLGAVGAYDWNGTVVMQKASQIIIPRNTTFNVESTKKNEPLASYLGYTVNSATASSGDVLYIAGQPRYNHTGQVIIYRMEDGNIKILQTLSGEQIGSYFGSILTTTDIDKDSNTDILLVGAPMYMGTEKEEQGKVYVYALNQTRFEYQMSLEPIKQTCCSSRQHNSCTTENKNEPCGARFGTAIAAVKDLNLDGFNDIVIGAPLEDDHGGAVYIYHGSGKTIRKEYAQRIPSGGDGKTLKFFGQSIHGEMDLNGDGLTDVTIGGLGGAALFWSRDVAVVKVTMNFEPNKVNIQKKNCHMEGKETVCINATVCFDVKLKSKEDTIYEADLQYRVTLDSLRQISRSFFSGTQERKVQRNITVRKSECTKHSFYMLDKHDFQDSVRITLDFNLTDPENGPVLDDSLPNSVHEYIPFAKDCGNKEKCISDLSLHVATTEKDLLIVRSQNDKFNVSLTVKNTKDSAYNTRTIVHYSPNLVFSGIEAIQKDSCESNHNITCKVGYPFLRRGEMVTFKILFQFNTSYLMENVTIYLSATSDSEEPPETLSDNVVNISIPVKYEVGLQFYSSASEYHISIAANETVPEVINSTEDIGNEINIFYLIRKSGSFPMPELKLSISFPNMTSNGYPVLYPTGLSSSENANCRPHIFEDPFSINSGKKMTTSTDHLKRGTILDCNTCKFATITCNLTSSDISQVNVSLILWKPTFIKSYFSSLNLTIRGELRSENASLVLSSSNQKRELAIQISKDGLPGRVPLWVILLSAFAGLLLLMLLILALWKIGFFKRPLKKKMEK
# UniProt Q9Y653, sequence (Q9Y653 whole entry): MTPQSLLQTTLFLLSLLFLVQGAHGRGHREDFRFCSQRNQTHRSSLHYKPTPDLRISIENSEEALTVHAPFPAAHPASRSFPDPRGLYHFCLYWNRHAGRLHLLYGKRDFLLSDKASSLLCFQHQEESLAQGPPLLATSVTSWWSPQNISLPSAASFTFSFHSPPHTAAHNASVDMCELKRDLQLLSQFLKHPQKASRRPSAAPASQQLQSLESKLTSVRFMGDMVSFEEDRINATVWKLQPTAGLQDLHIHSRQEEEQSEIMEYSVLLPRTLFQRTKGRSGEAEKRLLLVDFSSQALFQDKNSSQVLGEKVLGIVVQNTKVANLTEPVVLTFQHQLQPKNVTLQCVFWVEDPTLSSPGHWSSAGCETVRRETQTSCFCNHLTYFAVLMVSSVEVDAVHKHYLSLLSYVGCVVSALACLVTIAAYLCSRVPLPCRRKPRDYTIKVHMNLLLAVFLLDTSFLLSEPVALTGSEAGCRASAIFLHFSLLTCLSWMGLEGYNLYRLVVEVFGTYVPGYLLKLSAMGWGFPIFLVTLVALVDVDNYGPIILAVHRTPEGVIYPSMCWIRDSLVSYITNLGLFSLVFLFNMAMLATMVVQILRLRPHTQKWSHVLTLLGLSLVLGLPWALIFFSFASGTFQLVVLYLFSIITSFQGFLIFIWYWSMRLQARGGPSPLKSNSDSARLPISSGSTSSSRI
# UniProt P00558, sequence (P00558 whole entry): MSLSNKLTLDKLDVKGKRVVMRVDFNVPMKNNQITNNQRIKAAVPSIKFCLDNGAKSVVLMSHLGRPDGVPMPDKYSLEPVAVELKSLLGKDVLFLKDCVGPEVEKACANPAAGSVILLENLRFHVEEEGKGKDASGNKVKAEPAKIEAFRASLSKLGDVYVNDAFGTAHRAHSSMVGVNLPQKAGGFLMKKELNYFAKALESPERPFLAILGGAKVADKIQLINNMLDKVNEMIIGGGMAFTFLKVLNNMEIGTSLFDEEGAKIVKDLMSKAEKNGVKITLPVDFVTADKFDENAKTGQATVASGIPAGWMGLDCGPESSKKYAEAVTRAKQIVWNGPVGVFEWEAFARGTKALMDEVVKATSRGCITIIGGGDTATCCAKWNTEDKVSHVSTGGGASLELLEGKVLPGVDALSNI
# UniProt Q00839, sequence (Q00839 whole entry): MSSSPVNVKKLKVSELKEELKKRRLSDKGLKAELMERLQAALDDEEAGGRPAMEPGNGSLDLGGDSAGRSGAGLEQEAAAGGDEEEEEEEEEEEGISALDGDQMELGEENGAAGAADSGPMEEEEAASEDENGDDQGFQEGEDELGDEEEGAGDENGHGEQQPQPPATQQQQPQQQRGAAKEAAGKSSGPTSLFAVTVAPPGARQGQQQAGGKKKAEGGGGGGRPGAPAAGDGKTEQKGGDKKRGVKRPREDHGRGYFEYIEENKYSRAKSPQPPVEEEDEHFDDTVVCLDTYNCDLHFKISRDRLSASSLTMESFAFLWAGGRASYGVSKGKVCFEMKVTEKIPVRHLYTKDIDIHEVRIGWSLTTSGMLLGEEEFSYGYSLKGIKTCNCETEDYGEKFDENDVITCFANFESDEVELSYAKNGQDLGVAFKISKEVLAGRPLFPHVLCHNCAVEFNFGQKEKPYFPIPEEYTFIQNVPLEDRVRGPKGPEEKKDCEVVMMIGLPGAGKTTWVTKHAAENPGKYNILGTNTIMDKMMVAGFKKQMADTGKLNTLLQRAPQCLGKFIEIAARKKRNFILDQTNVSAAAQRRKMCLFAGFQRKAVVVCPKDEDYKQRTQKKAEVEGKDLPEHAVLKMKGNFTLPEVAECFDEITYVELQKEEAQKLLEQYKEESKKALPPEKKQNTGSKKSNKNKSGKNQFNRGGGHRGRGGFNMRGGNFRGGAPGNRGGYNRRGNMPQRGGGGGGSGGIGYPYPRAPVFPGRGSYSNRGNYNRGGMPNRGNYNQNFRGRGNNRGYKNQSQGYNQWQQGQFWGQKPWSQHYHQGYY
# UniProt P78371, sequence (P78371 whole entry): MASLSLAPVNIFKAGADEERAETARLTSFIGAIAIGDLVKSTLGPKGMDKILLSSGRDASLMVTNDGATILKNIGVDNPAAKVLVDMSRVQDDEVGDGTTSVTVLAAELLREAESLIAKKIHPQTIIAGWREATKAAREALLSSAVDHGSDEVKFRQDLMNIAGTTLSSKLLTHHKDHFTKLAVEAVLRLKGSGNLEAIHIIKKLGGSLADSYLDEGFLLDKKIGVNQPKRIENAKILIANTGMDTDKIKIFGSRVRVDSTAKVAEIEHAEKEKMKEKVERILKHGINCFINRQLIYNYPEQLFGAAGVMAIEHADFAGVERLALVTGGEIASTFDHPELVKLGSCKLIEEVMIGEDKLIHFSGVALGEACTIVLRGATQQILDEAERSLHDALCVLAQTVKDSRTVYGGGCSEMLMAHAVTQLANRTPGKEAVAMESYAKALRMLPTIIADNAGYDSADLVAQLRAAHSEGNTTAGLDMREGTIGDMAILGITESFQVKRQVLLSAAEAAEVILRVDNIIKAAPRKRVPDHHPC
# UniProt P21926, sequence (P21926 whole entry): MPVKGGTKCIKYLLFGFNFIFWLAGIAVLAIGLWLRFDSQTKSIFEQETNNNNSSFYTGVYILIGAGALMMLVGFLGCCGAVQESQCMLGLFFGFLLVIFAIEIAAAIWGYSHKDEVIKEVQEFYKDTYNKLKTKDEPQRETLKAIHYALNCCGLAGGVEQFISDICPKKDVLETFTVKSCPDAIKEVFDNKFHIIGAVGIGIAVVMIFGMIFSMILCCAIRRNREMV
row,Target,lysine labeling ratio R10:1
1,ECE1 (lysine site: K401) (UniProt P42892),2.77
2,FLNA (lysine site: K837) (UniProt P21333),4.31
3,UniProt Q9Y653 (lysine site: K107),2.31
4,CCT2 (lysine site: K441) (UniProt P78371),1.98 (active)
5,ITGA1 (lysine site: K81) (UniProt P56199),2.7
6,HNRNPU (lysine site: K31) (UniProt Q00839),1.72 (active)
7,MSLN (lysine site: K299) (UniProt Q13421),3.1
8,DNAJA1 (lysine site: K136) (UniProt P31689),1.69 (active)
9,FOLR1 (lysine site: K52) (UniProt P15328),12.6
10,PGK1 (lysine site: K146) (UniProt P00558),1.57 (active)
11,SPTAN1 (lysine site: K2187) (UniProt Q13813),5.14
12,ACTN4 (lysine site: K66) (UniProt O43707),4.43
13,FOLR1 (lysine site: K46) (UniProt P15328),12.6
14,CD9 (lysine site: K133) (UniProt P21926),5.95
15,ITGB1 (lysine site: K105) (UniProt P05556),6.92
16,ACTBL2 (lysine site: K114) (UniProt Q562R1),1.15 (active)
17,DSG2 (lysine site: K451) (UniProt Q14126),0.823 (active)
